According to PubChem BioAssay (NCATS):
Values joined by “and” are separate entries in the source; they are usually repeats but may differ in a detail not shown here. Equal values may be shown once. Results filed as inconclusive are left out. Active and inactive are the calls of the source. Unless noted, the call rests on the fitted dose curve; in most records, active means well fitted curve in either direction with a large enough effect (not every such curve was filed as active); inconclusive means small, poorly fitted or top-dose-only effect, or another doubt; inactive means flat fitted curve, though single readings scatter.

What was measured:
[1] = AP1 Signaling Pathway (AID 357); conditions: ME-180 (cervical carcinoma) AP-1-bla reporter, EGF-induced, beta-lactamase ratio, 5 h;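 further: ME-180 reporter cells stimulated with EGF at its EC50 level; on the % scale 0 is the no-effect control and ±100 the full control effect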
Method in brief: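 Cells are seeded overnight, exposed to compound titrations and an EC50 level of EGF for 5 hours at 37 °C, then loaded with CCF4 dye for 2.5 hours. Beta-lactamase activity under the AP-1 element is read as a blue/green ratio.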

[2] = target: Cytochrome P450 1A2 (Homo sapiens) (UniProt P05177); test: p450-cyp1a2 (AID 410; calls by dose curve; further: potency means the concentration at half of the fitted maximal effect;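 on activity change, negative = inhibition: -100% = full effect of reference inhibitor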); conditions: recombinant CYP1A2, luciferin-ME demethylation, luminescence; series mostly up to 57 µM
Method in brief: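 Human CYP1A2 (20nM) demethylated Luciferin-ME at its Km (100uM) in 100mM KPO4. After 10 min compound preincubation, NADPH regeneration ran the reaction 60 min at room temperature. Luciferin was read by luminescence, normalized to 57 uM furafylline.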

[3] = NFAT Signaling Pathway (AID 444); conditions: Jurkat NFAT-bla M1, carbachol, beta-lactamase ratio, 5 h;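 further: carbachol stimulus at about its EC50 of 1 µM final; on the % scale 0 is the no-effect control and ±100 the full control effect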
Method in brief: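 Jurkat cells with NFAT-driven β-lactamase reporter and co-expressed M1 receptor, stimulated with carbachol (final 1 uM, ~EC50), compound titration, 5 h at 37 °C. CCF4 loaded 1 h at RT; 460/530 nm ratio gave %activity and AC50.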

[4] = Cell Viability - BJ (AID 421; calls by dose curve;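 further: potency means the concentration at half of the fitted maximal effect; cells exposed to compound for 40 hours at 37 °C before readout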); conditions: BJ fibroblast viability, qHTS
Method in brief: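 Cytotoxicity as drop in intracellular ATP (CellTiter-Glo, 20 min RT) after 40 hr compound exposure of BJ fibroblasts at 37 °C. Titrations scaled between DMSO and 100 uM tamoxifen, Hill-fitted for AC50.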

[5] = Cell Viability - Jurkat (AID 426;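 active means dose-dependent loss of cell ATP signal giving a full or clear fitted curve, ranked by lower potency value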; further: potency means the concentration at half of the fitted maximal effect); conditions: qHTS
Method in brief: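 Jurkat (clone E6-1, human T-cell leukemia) cells, 5000/well in complete medium, were exposed to compound for 40 hr at 37 °C. Viability was read as intracellular ATP by CellTiter-Glo luminescence; AC50 came from Hill fits of concentration-response data.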

[6] = Cell Viability - Hek293 (AID 427;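 active means compounds whose dose-response curve shows a full or clear partial loss of cell viability, called from curve shape rather than a numeric limit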;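 further: potency means the concentration at half of the fitted maximal effect; cells exposed to compound for 40 hours at 37 °C before reading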); conditions: qHTS
Method in brief: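 Luminescent ATP content (CellTiter-Glo, 20 min at room temperature) was measured after a 40 hr, 37 °C compound exposure of HEK293 cells. AC50 values came from Hill-equation fits of qHTS concentration-response data normalized to DMSO and 100 uM tamoxifen.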

[7] = Cell Viability - HepG2 (AID 433; calls by dose curve;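 further: potency means the concentration at half of the fitted maximal effect; potency for ATP loss meaning cytotoxicity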); conditions: qHTS
Method in brief: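 Cytotoxicity is scored as loss of intracellular ATP in HepG2 cells exposed to compounds for 40 h. Concentration-response curves, normalized to DMSO and 100 uM tamoxifen, give AC50 values.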

[8] = Cell Viability - MRC5 (AID 434; calls by dose curve;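 further: potency means the concentration at half of the fitted maximal effect; potency reflects cytotoxicity seen as loss of intracellular ATP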); conditions: MRC5 lung fibroblast viability, qHTS
Method in brief: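 MRC5 normal human lung fibroblasts, 1500 cells/well, exposed to compound for 40 hr at 37 C. Cellular ATP was read by CellTiter-Glo luminescence; data normalized to DMSO and 100 uM tamoxifen, with AC50 from Hill fits.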

[9] = Cell Viability - SK-N-SH (AID 435; calls by dose curve;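 further: potency means the concentration at half of the fitted maximal effect; compound exposure lasted 40 h at 37 °C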); conditions: SK-N-SH neuroblastoma cell viability qHTS
Method in brief: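 Cells seeded at 1500 per well and incubated 5 hr at 37 °C. Compound added, then 40 hr at 37 °C. CellTiter-Glo added, 20 min at room temperature, luminescence read.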

[10] = target: Lysosomal acid glucosylceramidase (Homo sapiens) (UniProt P04062); test: Glucocerebrosidase-p2 (AID 348; in the data active means potency below about 10 µM; further: potency means the concentration at half of the fitted maximal effect); conditions: purified GBA, blue fluorogenic substrate, 40 min
Method in brief: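 Compounds titrated from 0.6 nM upwards against 0.2 nM enzyme in pH 5.9 citric acid/KH2PO4, taurocholate, tween-20; blue fluorogenic substrate 80 uM, 40 min room temperature, stopped and read Ex 365/Em 440 for AC50.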

Chain of Cytochrome P450 1A2 (Homo sapiens) (P05177 whole entry, looked up): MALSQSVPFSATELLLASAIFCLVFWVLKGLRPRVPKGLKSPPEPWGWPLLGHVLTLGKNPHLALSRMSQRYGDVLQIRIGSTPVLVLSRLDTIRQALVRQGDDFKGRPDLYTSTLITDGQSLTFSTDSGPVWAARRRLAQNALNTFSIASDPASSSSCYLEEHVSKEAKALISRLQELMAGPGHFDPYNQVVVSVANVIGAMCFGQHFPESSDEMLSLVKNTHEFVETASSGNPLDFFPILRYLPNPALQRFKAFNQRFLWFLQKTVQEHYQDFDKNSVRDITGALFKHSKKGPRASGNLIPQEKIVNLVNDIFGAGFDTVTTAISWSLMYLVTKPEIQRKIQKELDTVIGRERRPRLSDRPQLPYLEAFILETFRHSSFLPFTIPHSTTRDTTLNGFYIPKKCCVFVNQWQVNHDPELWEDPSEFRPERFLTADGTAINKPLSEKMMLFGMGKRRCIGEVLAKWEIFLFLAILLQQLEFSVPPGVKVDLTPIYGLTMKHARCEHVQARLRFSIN
Chain of Lysosomal acid glucosylceramidase (Homo sapiens) (P04062 whole entry, looked up): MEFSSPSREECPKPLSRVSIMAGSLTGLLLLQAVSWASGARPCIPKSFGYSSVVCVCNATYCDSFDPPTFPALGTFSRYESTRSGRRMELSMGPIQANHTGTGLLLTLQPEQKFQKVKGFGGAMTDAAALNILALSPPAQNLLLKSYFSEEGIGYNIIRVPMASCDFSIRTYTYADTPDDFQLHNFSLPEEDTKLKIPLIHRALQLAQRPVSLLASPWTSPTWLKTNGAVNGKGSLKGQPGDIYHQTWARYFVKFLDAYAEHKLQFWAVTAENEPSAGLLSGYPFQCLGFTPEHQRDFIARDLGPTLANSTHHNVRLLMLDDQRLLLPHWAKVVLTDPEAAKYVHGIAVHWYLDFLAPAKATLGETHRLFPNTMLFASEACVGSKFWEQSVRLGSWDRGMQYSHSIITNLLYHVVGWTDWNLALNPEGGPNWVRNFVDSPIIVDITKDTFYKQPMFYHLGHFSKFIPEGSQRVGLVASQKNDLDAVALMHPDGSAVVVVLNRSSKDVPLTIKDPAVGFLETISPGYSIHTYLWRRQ

NNCCc1ccccc1
active: Potency [2] 3.16 µM and 1 µM
inactive: activity change, negative = inhibition ([1]; at 17.2 µM (top of the series)) -1.06% | activity change, negative = inhibition ([1]; at 38 µM (top of the series)) 26% | activity change, negative = inhibition ([3]; at 17.2 µM (top of the series)) -10.8% | activity change, negative = inhibition ([3]; at 38 µM (top of the series)) -17.1%

Cc1ccc2c(c1)C(=O)[C@@]1(O)CCN(c3ccccc3)C1=N2
active: Potency [2] 3.98 µM

NC(N)=NC(=O)c1nc(Cl)c(N)nc1N
inactive: activity change, negative = inhibition ([1]; at 17.2 µM (top of the series)) 2.66% and -5.39% | activity change, negative = inhibition ([1]; at 38 µM (top of the series)) -2.62% | Potency [4] > 92 µM | Potency [5] > 92 µM | Potency [6] > 92 µM | Potency [7] > 92 µM | Potency [8] > 92 µM | Potency [9] > 92 µM | activity change, negative = inhibition ([3]; at 17.2 µM (top of the series)) 8.59% and -17.4% | activity change, negative = inhibition ([3]; at 38 µM (top of the series)) -2.5%
active: Potency [2] 12.6 µM and 6.31 µM

Cc1ccc(N(CC2=NCCN2)c2cccc(O)c2)cc1
inactive: activity change, negative = inhibition ([1]; at 17.2 µM (top of the series)) 6.96% and 4.13% and 12.9% | activity change, negative = inhibition ([1]; at 38 µM (top of the series)) 18% | Potency [2] | activity change, negative = inhibition ([3]; at 17.2 µM (top of the series)) -19.1% and -11.9% and 3.66% | activity change, negative = inhibition ([3]; at 38 µM (top of the series)) -12.9%

Nc1nc2c(ncn2COCCO)c(=O)[nH]1
inactive: activity change, negative = inhibition ([1]; at 17.2 µM (top of the series)) 10.5% and -13.7% | activity change, negative = inhibition ([1]; at 38 µM (top of the series)) 1.53% | Potency [2] | activity change, negative = inhibition ([3]; at 17.2 µM (top of the series)) -0.796% and 22.4% | activity change, negative = inhibition ([3]; at 38 µM (top of the series)) 9.44%

CNC[C@H](O)c1cccc(O)c1
inactive: activity change, negative = inhibition ([1]; at 17.2 µM (top of the series)) -10.2% | activity change, negative = inhibition ([1]; at 38 µM (top of the series)) -17.9% | activity change, negative = inhibition ([3]; at 17.2 µM (top of the series)) -25.3% | activity change, negative = inhibition ([3]; at 38 µM (top of the series)) -0.528%

CC(C[N+](C)(C)C)OC(N)=O (stereo unspecified)
inactive: activity change, negative = inhibition ([1]; at 17.2 µM (top of the series)) 1.75%

CN1CCN(CCCN2c3ccccc3Sc3ccc(C(F)(F)F)cc32)CC1
inactive: Potency [10] > 11.4 µM | activity change, negative = inhibition ([1]; at 17.2 µM (top of the series)) 7.77% and 23.2% | activity change, negative = inhibition ([1]; at 38 µM (top of the series)) 29.9%

CCCC(CCC)C(=O)O
inactive: activity change, negative = inhibition ([1]; at 38 µM (top of the series)) 10.8% | Potency [2] | Potency [4] > 92 µM | Potency [5] > 92 µM | Potency [6] > 92 µM | Potency [7] > 92 µM | Potency [8] > 92 µM | Potency [9] > 92 µM | activity change, negative = inhibition ([3]; at 38 µM (top of the series)) 4.56%

N#Cc1ccc(C(c2ccc(C#N)cc2)n2cncn2)cc1
inactive: activity change, negative = inhibition ([1]; at 17.2 µM (top of the series)) -15.5% | activity change, negative = inhibition ([3]; at 17.2 µM (top of the series)) -8.25%

CC(C)C[C@H](NC(=O)[C@@H](O)[C@H](N)Cc1ccccc1)C(=O)O
inactive: Potency [2]

Cc1ccccc1C(OCCN(C)C)c1ccccc1 (stereo unspecified)
inactive: activity change, negative = inhibition ([1]; at 17.2 µM (top of the series)) 14.6%
active: activity change, negative = inhibition ([3]; at 17.2 µM (top of the series)) -85.9%

Cc1cnc(NC(=O)C2=C(O)c3ccccc3S(=O)(=O)N2C)s1
inactive: activity change, negative = inhibition ([1]; at 17.2 µM (top of the series)) -12.9% | activity change, negative = inhibition ([1]; at 38 µM (top of the series)) 1.25% | activity change, negative = inhibition ([3]; at 17.2 µM (top of the series)) -9.71% | activity change, negative = inhibition ([3]; at 38 µM (top of the series)) 11.3%

NC(=O)c1cnccn1
inactive: activity change, negative = inhibition ([1]; at 38 µM (top of the series)) 5.47% | Potency [2] | Potency [4] > 92 µM | Potency [5] > 92 µM | Potency [6] > 92 µM | Potency [7] > 92 µM | Potency [8] > 92 µM | Potency [9] > 92 µM | activity change, negative = inhibition ([3]; at 38 µM (top of the series)) 2.31%

Clc1cccc(Cl)c1NC1=NCCN1
inactive: activity change, negative = inhibition ([1]; at 17.2 µM (top of the series)) -0.203% | activity change, negative = inhibition ([1]; at 38 µM (top of the series)) 4.79% | Potency [2] | activity change, negative = inhibition ([3]; at 17.2 µM (top of the series)) -11.5% | activity change, negative = inhibition ([3]; at 38 µM (top of the series)) -5.97%

Nc1nc2ccc(OC(F)(F)F)cc2s1
inactive: activity change, negative = inhibition ([1]; at 17.2 µM (top of the series)) 7.09% and 1.61% | activity change, negative = inhibition ([1]; at 38 µM (top of the series)) -15% | activity change, negative = inhibition ([3]; at 17.2 µM (top of the series)) 0.982% and -0.48% | activity change, negative = inhibition ([3]; at 38 µM (top of the series)) 13.4%

N[C@@H]1CONC1=O
inactive: activity change, negative = inhibition ([1]; at 17.2 µM (top of the series)) 4.13% and -17.2% | activity change, negative = inhibition ([1]; at 38 µM (top of the series)) 6.67% and -0.268% and -2.74% | Potency [2] | activity change, negative = inhibition ([3]; at 17.2 µM (top of the series)) -1.83% | activity change, negative = inhibition ([3]; at 38 µM (top of the series)) -6.1% and -4.54% and -4.29%

C1COC(NC(C2CC2)C2CC2)=N1
inactive: activity change, negative = inhibition ([1]; at 17.2 µM (top of the series)) -19.2% and -1.91% | activity change, negative = inhibition ([1]; at 38 µM (top of the series)) -23.4% | Potency [2] | activity change, negative = inhibition ([3]; at 17.2 µM (top of the series)) -20.2% and 11.2% | activity change, negative = inhibition ([3]; at 38 µM (top of the series)) -2.75%

Cc1oncc1C(=O)Nc1ccc(C(F)(F)F)cc1
active: Potency [2] 631 nM and 63.1 nM
inactive: activity change, negative = inhibition ([1]; at 17.2 µM (top of the series)) -20.4% and 3.89% | activity change, negative = inhibition ([1]; at 38 µM (top of the series)) -1.93% | activity change, negative = inhibition ([3]; at 17.2 µM (top of the series)) 0.0794% and 7.99% | activity change, negative = inhibition ([3]; at 38 µM (top of the series)) -5.42%
